Here are results for 1 sequence from publication PMC7862700, “An all-to-all approach to the identification of sequence-specific readers for epigenetic DNA modifications on cytosine”.

Holding throughout (experiment): DAPPL (digital affinity profiling via proximity ligation, sequencing); 10 mM Tris-HCl pH 7.5, 50 mM NaCl, 1 mM DTT, 4% glycerol, room temperature, 30 min; GST-TFs on glutathione beads, 16-mer random dsDNA library, 0.1% formaldehyde crosslink after washing; high values mean tight binding
One experiment deals with T1, FEV (Homo sapiens, UniProt Q99581 1-238).
T1 sequence: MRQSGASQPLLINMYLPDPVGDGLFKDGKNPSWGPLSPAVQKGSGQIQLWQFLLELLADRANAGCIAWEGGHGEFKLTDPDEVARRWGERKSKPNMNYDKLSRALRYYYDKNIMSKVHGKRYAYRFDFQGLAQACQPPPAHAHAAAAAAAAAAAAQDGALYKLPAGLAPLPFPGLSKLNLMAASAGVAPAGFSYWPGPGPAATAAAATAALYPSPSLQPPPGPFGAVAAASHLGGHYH
The settings on record: protein: recombinant; tags: N-terminal GST; dsDNA, one strand shown. The method in brief: (§1)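 Binding signal is each hexamer's read frequency for a factor divided by its frequency in the tag-only sample. The factors were GST-fused human transcription factors from yeast, captured on glutathione beads, DNA-barcoded and pooled with that sample. Pools were incubated with 200 nmole of a random double-stranded 16-mer DNA library in Tris/NaCl/DTT/glycerol buffer at room temperature for 30 min, then washed, crosslinked with 0.1% formaldehyde, proximity-ligated with BsaI/T4 ligase (1 h, 37 °C), PCR-amplified and sequenced on an Illumina NextSeq500.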

The next experiment has as its target ETV5 (Homo sapiens, UniProt P41161 1-510). The note with it: protein: recombinant; tags: N-terminal GST; dsDNA, one strand shown. The gist of the method:
as §1

In a further experiment the target is HSF1 (Homo sapiens, UniProt Q00613 1-529). The settings on record: protein: recombinant; tags: N-terminal GST; chain copies: 3; dsDNA, one strand shown. The method in brief:
as §1

The next experiment concerns the target T2, SPIC (Homo sapiens, UniProt Q8N5J4 1-248).
T2 sequence: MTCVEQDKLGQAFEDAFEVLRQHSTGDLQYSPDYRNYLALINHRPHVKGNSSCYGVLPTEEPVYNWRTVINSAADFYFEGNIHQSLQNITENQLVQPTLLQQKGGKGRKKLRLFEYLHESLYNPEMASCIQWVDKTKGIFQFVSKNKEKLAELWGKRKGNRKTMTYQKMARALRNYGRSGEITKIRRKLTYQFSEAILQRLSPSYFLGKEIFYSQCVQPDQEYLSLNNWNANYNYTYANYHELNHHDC
The note with it: protein: recombinant; tags: N-terminal GST; dsDNA, one strand shown. The method in brief: as §1

Another experiment deals with ELF4 (Homo sapiens, UniProt Q99607 1-663). The note with it: protein: recombinant; tags: N-terminal GST; dsDNA, one strand shown. The gist of the method:
as §1

Another experiment has as its target T3, ELK4 (Homo sapiens, UniProt P28324-2 1-405).
T3 sequence: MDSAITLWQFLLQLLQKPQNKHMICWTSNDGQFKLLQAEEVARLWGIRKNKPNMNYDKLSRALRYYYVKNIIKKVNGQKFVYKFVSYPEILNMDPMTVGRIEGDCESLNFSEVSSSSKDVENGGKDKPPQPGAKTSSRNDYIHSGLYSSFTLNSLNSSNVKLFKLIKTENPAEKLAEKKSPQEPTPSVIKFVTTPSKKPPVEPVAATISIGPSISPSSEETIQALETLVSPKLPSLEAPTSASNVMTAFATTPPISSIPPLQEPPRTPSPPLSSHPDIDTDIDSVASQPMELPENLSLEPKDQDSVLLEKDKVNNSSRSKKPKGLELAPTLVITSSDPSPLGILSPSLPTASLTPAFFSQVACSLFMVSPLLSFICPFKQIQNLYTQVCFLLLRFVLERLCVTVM
The settings on record: protein: recombinant; tags: N-terminal GST; dsDNA, one strand shown. The method in brief:
as §1

Another experiment deals with T4, ETV2 (Homo sapiens, UniProt O00321 1-342).
T4 sequence: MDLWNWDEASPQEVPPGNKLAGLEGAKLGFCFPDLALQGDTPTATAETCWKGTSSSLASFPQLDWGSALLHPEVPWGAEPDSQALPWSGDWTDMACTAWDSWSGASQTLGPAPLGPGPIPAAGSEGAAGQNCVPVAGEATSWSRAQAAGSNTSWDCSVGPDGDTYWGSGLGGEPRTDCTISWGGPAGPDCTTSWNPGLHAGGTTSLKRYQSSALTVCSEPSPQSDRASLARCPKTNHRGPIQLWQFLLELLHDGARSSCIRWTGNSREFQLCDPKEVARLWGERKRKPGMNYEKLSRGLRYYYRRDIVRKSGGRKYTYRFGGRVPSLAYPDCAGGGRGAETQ
The settings on record: protein: recombinant; tags: N-terminal GST; dsDNA, one strand shown. The gist of the method:
as §1

The target of the next experiment is T5, ELF3 (Homo sapiens, UniProt P78545 1-371).
T5 sequence: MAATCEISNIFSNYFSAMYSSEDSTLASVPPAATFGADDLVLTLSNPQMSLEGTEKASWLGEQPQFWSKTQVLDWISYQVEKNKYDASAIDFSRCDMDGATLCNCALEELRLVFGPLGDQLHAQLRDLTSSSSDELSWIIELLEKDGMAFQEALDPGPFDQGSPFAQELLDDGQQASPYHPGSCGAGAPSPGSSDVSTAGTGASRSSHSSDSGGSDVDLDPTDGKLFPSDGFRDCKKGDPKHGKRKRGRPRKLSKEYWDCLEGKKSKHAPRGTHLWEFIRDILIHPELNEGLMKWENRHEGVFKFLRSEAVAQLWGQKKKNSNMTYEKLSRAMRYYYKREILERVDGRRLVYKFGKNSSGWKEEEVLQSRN
The note with it: protein: recombinant; tags: N-terminal GST; dsDNA, one strand shown. The gist of the method:
as §1

In another experiment the target is CRX (Homo sapiens, UniProt O43186 1-299). The settings on record: protein: recombinant; tags: N-terminal GST; dsDNA, one strand shown. The gist of the method: as §1
Another experiment addresses ETV1 (Homo sapiens, UniProt P50549 1-477). The settings on record: protein: recombinant; tags: N-terminal GST; dsDNA, one strand shown. The gist of the method:
as §1

For the next experiment, the target named is T6, ERF (Homo sapiens, UniProt P50548 1-548).
T6 sequence: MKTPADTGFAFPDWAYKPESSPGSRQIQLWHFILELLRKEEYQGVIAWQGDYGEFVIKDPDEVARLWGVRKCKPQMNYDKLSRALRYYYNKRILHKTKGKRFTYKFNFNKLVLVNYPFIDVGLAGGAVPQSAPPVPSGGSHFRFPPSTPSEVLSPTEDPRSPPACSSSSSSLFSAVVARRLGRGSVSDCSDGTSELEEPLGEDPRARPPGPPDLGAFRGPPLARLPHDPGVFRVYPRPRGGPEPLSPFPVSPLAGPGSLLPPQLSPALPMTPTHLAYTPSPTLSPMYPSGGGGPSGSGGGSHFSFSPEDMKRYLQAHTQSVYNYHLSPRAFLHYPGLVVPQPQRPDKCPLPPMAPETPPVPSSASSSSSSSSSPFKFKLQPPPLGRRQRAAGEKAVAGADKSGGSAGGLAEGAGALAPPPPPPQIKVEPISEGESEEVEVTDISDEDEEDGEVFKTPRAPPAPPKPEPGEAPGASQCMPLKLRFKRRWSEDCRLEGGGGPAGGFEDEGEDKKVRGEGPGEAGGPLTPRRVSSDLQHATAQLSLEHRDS
The note with it: protein: recombinant; tags: N-terminal GST; dsDNA, one strand shown. The gist of the method:
as §1

The next experiment deals with T7, ETV3L (Homo sapiens, UniProt Q6ZN32 1-361).
T7 sequence: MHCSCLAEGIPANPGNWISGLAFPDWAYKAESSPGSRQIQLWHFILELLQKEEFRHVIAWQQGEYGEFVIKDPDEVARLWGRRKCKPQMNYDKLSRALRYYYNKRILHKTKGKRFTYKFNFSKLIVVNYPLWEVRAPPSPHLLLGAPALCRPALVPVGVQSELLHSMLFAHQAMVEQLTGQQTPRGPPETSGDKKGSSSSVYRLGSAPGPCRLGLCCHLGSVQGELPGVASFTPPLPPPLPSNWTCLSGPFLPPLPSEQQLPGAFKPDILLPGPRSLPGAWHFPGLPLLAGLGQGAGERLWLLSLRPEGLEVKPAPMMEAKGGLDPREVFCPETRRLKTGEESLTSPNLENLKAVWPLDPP
The settings on record: protein: recombinant; tags: N-terminal GST; dsDNA, one strand shown. The method in brief: as §1

A further experiment addresses T8, ETS2 (Homo sapiens, UniProt P15036 1-469).
T8 sequence: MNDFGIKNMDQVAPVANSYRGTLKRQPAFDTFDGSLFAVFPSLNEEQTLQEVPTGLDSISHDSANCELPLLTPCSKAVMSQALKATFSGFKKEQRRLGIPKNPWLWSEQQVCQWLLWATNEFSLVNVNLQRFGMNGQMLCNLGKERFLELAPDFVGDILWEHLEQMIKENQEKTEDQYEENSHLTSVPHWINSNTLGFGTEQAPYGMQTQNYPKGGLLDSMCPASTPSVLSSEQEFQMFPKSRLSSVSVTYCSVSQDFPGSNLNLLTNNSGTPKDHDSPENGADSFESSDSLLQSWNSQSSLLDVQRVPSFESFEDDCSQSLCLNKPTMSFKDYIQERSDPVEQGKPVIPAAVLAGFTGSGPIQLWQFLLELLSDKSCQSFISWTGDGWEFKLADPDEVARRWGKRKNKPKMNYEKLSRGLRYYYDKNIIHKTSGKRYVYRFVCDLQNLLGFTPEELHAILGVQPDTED
The note with it: protein: recombinant; tags: N-terminal GST; dsDNA, one strand shown. The gist of the method:
as §1

For a further experiment, the target named is T9, SPDEF (Homo sapiens, UniProt O95238 1-335).
T9 sequence: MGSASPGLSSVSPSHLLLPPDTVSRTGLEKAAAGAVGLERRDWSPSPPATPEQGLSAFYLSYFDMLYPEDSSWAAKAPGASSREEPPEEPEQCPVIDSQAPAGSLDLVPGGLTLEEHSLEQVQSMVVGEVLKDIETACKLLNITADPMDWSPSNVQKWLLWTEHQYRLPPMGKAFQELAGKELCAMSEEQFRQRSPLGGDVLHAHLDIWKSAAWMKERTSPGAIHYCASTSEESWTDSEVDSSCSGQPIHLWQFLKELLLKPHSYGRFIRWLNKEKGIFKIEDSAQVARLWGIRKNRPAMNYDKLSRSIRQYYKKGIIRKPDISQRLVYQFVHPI
The settings on record: protein: recombinant; tags: N-terminal GST; dsDNA, one strand shown. The gist of the method: as §1

The target of a further experiment is T10, ETV7 (Homo sapiens, UniProt Q9Y603 1-341).
T10 sequence: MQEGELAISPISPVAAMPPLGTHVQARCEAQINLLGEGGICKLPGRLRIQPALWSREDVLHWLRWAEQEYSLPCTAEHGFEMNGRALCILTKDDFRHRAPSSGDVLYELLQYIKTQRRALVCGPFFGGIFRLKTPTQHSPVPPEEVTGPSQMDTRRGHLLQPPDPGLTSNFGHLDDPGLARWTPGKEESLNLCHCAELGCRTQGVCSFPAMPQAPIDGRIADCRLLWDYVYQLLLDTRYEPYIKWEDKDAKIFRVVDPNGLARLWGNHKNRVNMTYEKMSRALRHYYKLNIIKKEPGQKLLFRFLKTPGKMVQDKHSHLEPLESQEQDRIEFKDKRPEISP
The note with it: protein: recombinant; tags: N-terminal GST; dsDNA, one strand shown. The gist of the method:
as §1

The next experiment addresses T11, ELF5 (Homo sapiens, UniProt Q9UKW6-2 1-255).
T11 sequence: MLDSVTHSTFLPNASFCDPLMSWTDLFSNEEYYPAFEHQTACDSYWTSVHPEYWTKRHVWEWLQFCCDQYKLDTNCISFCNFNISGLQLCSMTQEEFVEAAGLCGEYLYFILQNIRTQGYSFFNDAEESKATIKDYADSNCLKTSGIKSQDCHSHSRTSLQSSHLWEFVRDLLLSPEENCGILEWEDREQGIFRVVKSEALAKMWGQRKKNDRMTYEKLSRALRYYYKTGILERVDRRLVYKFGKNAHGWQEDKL
The note with it: protein: recombinant; tags: N-terminal GST; dsDNA, one strand shown. The method in brief:
as §1

Another experiment concerns the target T12, ETV3 (Homo sapiens, UniProt P41162-2 1-143).
T12 sequence: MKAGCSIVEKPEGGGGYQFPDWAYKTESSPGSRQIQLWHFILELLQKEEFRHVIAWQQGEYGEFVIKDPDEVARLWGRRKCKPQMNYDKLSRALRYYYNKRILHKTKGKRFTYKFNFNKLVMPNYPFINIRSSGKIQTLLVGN
The settings on record: protein: recombinant; tags: N-terminal GST; dsDNA, one strand shown. The gist of the method:
as §1

Another experiment deals with ETV6 (Homo sapiens, UniProt P41212 1-452). The settings on record: protein: recombinant; tags: N-terminal GST; dsDNA, one strand shown. The gist of the method:
as §1

Sequence of ELF4 (Q99607 whole entry): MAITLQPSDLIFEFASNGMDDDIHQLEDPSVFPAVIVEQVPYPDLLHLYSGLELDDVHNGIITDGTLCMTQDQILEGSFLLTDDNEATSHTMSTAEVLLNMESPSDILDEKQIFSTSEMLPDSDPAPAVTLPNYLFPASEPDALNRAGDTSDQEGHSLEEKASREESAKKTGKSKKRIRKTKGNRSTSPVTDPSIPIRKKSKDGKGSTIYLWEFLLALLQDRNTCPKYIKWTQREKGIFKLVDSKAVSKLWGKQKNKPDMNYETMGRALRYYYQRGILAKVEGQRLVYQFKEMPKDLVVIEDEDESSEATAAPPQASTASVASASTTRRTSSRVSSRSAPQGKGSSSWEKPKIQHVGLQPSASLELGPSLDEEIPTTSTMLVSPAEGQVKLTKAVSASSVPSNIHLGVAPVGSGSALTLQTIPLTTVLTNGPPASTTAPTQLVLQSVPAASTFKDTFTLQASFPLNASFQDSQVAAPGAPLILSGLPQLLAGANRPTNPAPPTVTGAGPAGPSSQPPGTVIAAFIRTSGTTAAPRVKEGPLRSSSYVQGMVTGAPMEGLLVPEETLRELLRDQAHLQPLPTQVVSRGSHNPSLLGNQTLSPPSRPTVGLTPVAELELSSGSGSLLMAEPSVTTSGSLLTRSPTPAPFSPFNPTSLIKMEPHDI
Sequence of HSF1 (Q00613 whole entry): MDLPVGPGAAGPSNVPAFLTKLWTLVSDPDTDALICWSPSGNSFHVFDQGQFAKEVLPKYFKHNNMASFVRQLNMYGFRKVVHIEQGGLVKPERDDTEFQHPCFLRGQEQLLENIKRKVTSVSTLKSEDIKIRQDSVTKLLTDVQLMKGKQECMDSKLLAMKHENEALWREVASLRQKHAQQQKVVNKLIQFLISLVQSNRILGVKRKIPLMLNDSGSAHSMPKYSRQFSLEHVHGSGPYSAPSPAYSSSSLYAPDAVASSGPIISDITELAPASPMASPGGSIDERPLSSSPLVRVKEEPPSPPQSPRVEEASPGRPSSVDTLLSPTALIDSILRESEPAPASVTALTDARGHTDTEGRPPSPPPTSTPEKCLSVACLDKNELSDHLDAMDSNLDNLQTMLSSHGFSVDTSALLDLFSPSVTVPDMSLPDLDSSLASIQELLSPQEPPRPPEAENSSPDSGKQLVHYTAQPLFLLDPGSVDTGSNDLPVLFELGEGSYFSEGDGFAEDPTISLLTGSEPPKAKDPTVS
Sequence of ETV5 (P41161 whole entry): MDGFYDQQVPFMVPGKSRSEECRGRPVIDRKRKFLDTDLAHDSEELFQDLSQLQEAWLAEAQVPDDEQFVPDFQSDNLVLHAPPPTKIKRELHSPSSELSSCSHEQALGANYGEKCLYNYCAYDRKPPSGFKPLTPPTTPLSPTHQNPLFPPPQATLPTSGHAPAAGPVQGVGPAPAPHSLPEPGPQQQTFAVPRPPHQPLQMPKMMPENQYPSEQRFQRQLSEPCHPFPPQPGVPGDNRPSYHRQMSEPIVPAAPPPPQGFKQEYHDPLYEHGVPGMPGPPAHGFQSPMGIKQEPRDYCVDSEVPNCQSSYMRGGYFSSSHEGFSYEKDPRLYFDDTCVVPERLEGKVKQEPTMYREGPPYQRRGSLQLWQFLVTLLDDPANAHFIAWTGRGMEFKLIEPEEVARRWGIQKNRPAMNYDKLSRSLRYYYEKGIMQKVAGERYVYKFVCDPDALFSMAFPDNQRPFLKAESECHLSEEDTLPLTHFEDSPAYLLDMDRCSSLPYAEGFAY
Sequence of ETV1 (P50549 whole entry): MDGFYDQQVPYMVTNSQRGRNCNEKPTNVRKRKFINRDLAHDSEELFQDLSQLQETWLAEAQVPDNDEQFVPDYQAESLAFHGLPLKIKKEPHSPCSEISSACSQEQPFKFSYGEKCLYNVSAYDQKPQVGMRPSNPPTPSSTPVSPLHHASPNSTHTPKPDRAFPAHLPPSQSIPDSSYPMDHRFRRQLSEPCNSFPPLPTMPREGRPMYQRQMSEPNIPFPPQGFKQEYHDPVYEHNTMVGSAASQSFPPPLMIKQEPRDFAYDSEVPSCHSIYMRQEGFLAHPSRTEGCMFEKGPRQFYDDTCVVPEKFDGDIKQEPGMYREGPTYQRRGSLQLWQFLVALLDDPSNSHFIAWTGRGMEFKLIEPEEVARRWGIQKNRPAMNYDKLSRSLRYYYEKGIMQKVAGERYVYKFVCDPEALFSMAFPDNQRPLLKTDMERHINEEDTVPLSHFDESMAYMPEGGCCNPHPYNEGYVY
Sequence of CRX (O43186 whole entry): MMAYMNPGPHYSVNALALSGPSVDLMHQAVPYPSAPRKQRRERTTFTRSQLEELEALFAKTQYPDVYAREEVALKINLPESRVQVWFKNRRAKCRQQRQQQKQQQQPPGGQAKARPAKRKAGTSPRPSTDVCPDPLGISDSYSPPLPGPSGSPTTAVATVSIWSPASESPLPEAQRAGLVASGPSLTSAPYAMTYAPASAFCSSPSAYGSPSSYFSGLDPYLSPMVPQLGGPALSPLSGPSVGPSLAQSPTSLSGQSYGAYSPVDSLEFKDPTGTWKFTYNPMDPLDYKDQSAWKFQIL
Sequence of ETV6 (P41212 whole entry): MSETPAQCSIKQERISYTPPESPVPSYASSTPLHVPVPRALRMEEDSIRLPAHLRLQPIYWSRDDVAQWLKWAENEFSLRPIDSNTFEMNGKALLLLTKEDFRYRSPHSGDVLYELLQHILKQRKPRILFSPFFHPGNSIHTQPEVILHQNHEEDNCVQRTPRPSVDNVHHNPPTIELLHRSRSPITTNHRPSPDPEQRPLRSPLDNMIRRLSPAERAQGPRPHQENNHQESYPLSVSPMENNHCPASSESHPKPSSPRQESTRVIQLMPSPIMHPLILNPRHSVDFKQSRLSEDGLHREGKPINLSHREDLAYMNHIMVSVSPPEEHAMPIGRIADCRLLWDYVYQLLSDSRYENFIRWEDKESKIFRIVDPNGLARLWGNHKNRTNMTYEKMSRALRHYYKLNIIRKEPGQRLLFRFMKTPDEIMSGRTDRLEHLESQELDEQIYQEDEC

For the sequence TGCGCT, the binding signal with FEV was 1.25 fold enrichment (6-mer frequency, TF over GST control); with ETV5 it was 1.28 fold enrichment (6-mer frequency, TF over GST control); with HSF1, 1.07 fold enrichment (6-mer frequency, TF over GST control); in the experiment with SPIC, 1.24 fold enrichment (6-mer frequency, TF over GST control); with ELF4, 1.19 fold enrichment (6-mer frequency, TF over GST control); with ELK4, 1.46 fold enrichment (6-mer frequency, TF over GST control). Moreover, the binding signal with ETV2 was 1.35 fold enrichment (6-mer frequency, TF over GST control); with ELF3, 1.04 fold enrichment (6-mer frequency, TF over GST control); with CRX it was 1.2 fold enrichment (6-mer frequency, TF over GST control); with ETV1, 1.17 fold enrichment (6-mer frequency, TF over GST control); with ERF it was 1.33 fold enrichment (6-mer frequency, TF over GST control); in the experiment with ETV3L, 1.21 fold enrichment (6-mer frequency, TF over GST control). Moreover, the binding signal with ETS2 is 1.43 fold enrichment (6-mer frequency, TF over GST control); with SPDEF, 1.19 fold enrichment (6-mer frequency, TF over GST control); in the experiment with ETV7 it was 1.17 fold enrichment (6-mer frequency, TF over GST control); with ELF5, 1.15 fold enrichment (6-mer frequency, TF over GST control); with ETV3, 1.24 fold enrichment (6-mer frequency, TF over GST control); with ETV6, 1.24 fold enrichment (6-mer frequency, TF over GST control).
